# How the values were obtained:
# Experiment in all cases: PBM binding z-score (relative to random genomic background probes); higher = stronger binding; sequences stand for … in GC…GCGATTGACAGCGTAGAATGAAGG
# [1] = test system: FXR:RXRa (NR concentration 270 nM, RXRa partner concentration 90 nM)
# Outline: (§1)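 The probes on custom Agilent 4×180K protein-binding microarrays were double-stranded, with 34-nt variable regions bearing direct-repeat seeds, single-nucleotide variants, half-site ablations and random human genomic background sequences. Incubation lasted 1 h with ligand-free nuclear receptor dimers in PBS pH 7.4, 2% milk, 0.02% Triton X-100, 1 mM DTT, 0.2 mg/mL BSA and 0.4 mg/ml salmon testes DNA. Antibodies against each partner (one per run) detected bound dimers, and fluorescence scans were regression-normalized. Binding z-scores take the random background probes as reference.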
# [2] = test system: LXRa:RXRa (NR concentration 270 nM, RXRa partner concentration 90 nM)
# Outline: as §1
# [3] = test system: LXRa homodimer (NR concentration 270 nM)
# Outline: as §1
# [4] = test system: LXRb:RXRa (NR concentration 270 nM, RXRa partner concentration 90 nM)
# Outline: as §1
# [5] = test system: LXRb homodimer (NR concentration 270 nM)
# Outline: as §1
# [6] = test system: PPARa:RXRa (NR concentration 270 nM, RXRa partner concentration 90 nM)
# Outline: as §1
# [7] = test system: PPARg:RXRa (NR concentration 180 nM, RXRa partner concentration 90 nM)
# Outline: as §1
# [8] = test system: PPARg:RXRa 270nM:90nM, anti-RXR (NR concentration 270 nM, RXRa partner concentration 90 nM)
# Outline: as §1
# [9] = test system: PPARg:RXRa 30nM:10nM, anti-RXR (NR concentration 30 nM, RXRa partner concentration 10 nM)
# Outline: as §1
# [10] = test system: PPARg:RXRa 90nM:30nM, anti-RXR (NR concentration 90 nM, RXRa partner concentration 30 nM)
# Outline: as §1
# [11] = test system: PPARg:RXRa DBDmut IVT, anti-RXR (DBD mutation: RXRa K156A/R161A, NR concentration 270 nM, RXRa partner concentration 90 nM)
# Outline: as §1
# [12] = test system: PPARg:RXRa IVT, anti-PPARg (NR concentration 270 nM, RXRa partner concentration 90 nM)
# Outline: as §1
# [13] = test system: PPARg DBDmut:RXRa IVT, anti-PPARg (DBD mutation: PPARg1 K132A/R137A, NR concentration 270 nM, RXRa partner concentration 90 nM)
# Outline: as §1
# [14] = test system: PPARg DBDmut IVT, anti-PPARg (DBD mutation: PPARg1 K132A/R137A, NR concentration 270 nM)
# Outline: as §1
# [15] = test system: PPARg homodimer (NR concentration 180 nM)
# Outline: as §1
# [16] = test system: PXR:RXRa (NR concentration 270 nM, RXRa partner concentration 90 nM)
# Outline: as §1
# [17] = test system: PXR homodimer (NR concentration 270 nM)
# Outline: as §1
# [18] = test system: RARa:RXR (NR concentration 270 nM, RXRa partner concentration 90 nM)
# Outline: as §1
# [19] = test system: RARa homodimer (NR concentration 270 nM)
# Outline: as §1
# [20] = test system: RARb:RXRa (NR concentration 270 nM, RXRa partner concentration 90 nM)
# Outline: as §1
Sequence,PBM binding z-score [1],PBM binding z-score [2],PBM binding z-score [3],PBM binding z-score [4],PBM binding z-score [5],PBM binding z-score [6],PBM binding z-score [7],PBM binding z-score [8],PBM binding z-score [9],PBM binding z-score [10],PBM binding z-score [11],PBM binding z-score [12],PBM binding z-score [13],PBM binding z-score [14],PBM binding z-score [15],PBM binding z-score [16],PBM binding z-score [17],PBM binding z-score [18],PBM binding z-score [19],PBM binding z-score [20]
GGTAGCAGGCCATTTGGGTCACTCAATGACGGGC,0.428,0.0822,-0.186,0.118,-0.593,1.49,0.828,0.694,-0.356,0.275,0.966,2.81,-0.125,-0.507,0.75,0.505,-0.0413,0.741,-0.36,1.75
AGAACGAGGGCAATGAGTTGATATCACGGGTGGC,0.383,0.334,-0.363,-0.00546,-0.245,1.52,1.86,1.07,0.219,0.833,3.27,2.39,0.947,-0.37,0.0848,1.68,4.4,0.557,-0.0418,1.95
CAAACTAGGTCAAGAGGTTAAAGTCCGCTTCCCG,5.05,4.32,2.01,3.13,0.567,5.3,8.91,7.27,5.14,7.16,8.33,8.39,1.58,0.849,2.66,3.48,0.622,4.85,1.25,4.47
CTACCAAGGTGAACAAGGTCCTTGATTACTATTC,0.682,0.376,-0.214,0.744,-0.587,1.57,0.578,0.855,-0.122,0.296,2.33,2.45,0.391,-0.0815,0.182,0.728,0.218,0.944,-0.035,1.64
CCTTATGGGTCACTCCAGGTTATAGCATCGGAGT,3.67,7.24,1.43,4.49,-0.105,3.92,4.6,4.39,1.84,3.6,5.51,5.56,1.27,1.01,1.61,4.22,0.18,2.9,0.657,3.35
AGAATGAGCTTATACGTAGATCAGGGAAGAAAGT,-0.818,-0.491,-0.371,-0.861,-0.689,-0.706,0.415,-0.614,-0.0699,-0.597,-1.19,-0.676,0.558,0.438,-0.99,-0.359,-0.186,-0.221,-0.183,-1.13
ATCGAAAGGTTGACGAGGTGAGTATACACCGTTT,1.11,0.773,-0.233,0.764,-0.00698,1.79,0.968,0.974,0.581,0.771,0.0825,1.03,0.76,1.04,0.684,0.914,0.374,1.25,0.63,1.79
TCTTGTAGATCAATAGAGGTTAAAAAAGTGCGCT,0.88,4.42,1.13,2.5,0.00759,2.06,0.202,1.65,2.75,2.06,1.82,1.24,0.792,0.476,0.579,2.56,0.23,1.79,0.767,0.762
ATCGAAAGGTCGTGAGGTGAGTATGCAGAAAGGC,5.14,4.02,0.302,2.91,0.303,5.19,3.67,4.56,1.24,3.19,0.289,2.19,1.46,1.35,1.5,2.98,-0.0975,4.43,0.592,4.01
GCTTACGGGTCAAAGGTTAGAGCATGAATAGAAT,7.32,5.34,0.175,5.27,-0.0451,6.73,10.6,8.89,8.08,9.45,4.34,5.74,0.587,1.17,3.25,5.59,0.235,7.74,0.552,4.37
CGAACGAGGGCATGAGTTGAGAGCAAATGCCGAT,0.636,0.355,-0.664,0.203,-1,1.65,1.42,1.4,0.0136,0.958,3.19,2.16,-0.212,-0.733,-0.198,0.363,-0.12,0.437,-0.617,2.05
CCTAGCAGTCCAATCTGGGTCACTCAAGGCTTGA,0.349,0.868,-0.0916,0.921,-0.342,2.91,1.73,2.01,-0.0165,1.64,3.55,4.58,-0.524,-0.84,0.738,1.04,-0.0331,1.58,-0.751,1.17
ACTATTAGTTGAGACGAGGGCGACCGATAGGTTG,0.0775,-0.2,0.0498,-0.401,8.35e-05,-0.485,0.629,-0.198,0.0514,-0.0518,0.0234,-0.184,0.772,0.784,0.303,0.205,0.117,0.144,0.456,0.332
CGAACTAGGTCATGCAGGACAGTGAATACATTGA,3.87,2.17,0.149,1.88,-0.2,4.66,7.65,6.21,3.69,5.66,8.05,8.18,3.1,1.2,1.1,1.34,0.687,1.97,0.243,3.92
CCGAGTAGGTTATGGCGCATTCAGGCAACGGTGA,-0.0642,0.163,-0.0103,0.076,-0.283,0.62,0.319,0.503,-0.377,0.107,3.17,1.71,-0.391,-0.415,0.648,-0.289,-0.0371,0.131,0.249,0.551
CCTAGTTGGTCAGGAGGTCACACCCCGGATATGA,3.53,3.05,2.07,3.15,0.855,3.98,2.86,3.57,1.05,3.09,1.1,3.66,0.426,0.108,3.14,4.1,1.16,4.24,2.03,3.71
CGAACTAGGTCATTGACTGGACAGTGAATAGTAA,4.77,2.75,0.235,1.83,-0.381,4.74,7.36,6.43,3.34,5.78,8.06,8.06,5.21,5.65,0.956,0.89,0.0623,1.78,0.262,3.52
CCGACTGGGGGATAAGGTTACCATAAGCCAGCCC,0.506,2.65,-0.0985,2.4,2.01,1.91,1.43,2.38,1.06,2.07,0.611,1.85,1.28,1.34,0.934,1.15,-0.306,1.64,0.448,0.896
ACAGACAGGTGAGTGAACGTAACTCAGCTGGACG,-0.265,-0.366,-0.561,-0.436,-0.532,-0.0939,0.744,-0.203,-0.222,-0.308,0.689,0.457,0.319,-1.39,-0.743,-0.554,-0.547,-0.741,-0.186,0.247
CCTACTGGGCCACGAAAGGTCATTCATTCAGTGA,3.89,5.43,6.05,4.47,0.659,4.73,4.8,5.02,1.88,4.42,5.95,5.87,1.4,0.0477,3.21,5.7,2.12,5.5,1.45,4.15
CCTACTGGGCCAAAAAGATCATTGATGCCGATAA,-0.2,-0.313,-0.155,-0.481,-0.601,0.11,0.525,0.504,-0.0196,0.372,3.14,2.44,-0.679,-0.158,0.38,-0.395,-0.298,-0.562,0.184,-0.239
ACTAGTTGGTCATCTGAGGTCACACACAATTCGG,3.47,5.26,5.1,4.09,1.65,3.98,2.52,2.62,1.13,2.05,2.52,3.08,1.2,0.851,3.6,5.61,2.26,4.86,1.05,3.69
TCAGACAGGTGAAGGTAACTCATGTACGCAGTCG,0.849,1.03,-0.116,0.964,-0.0252,1.26,0.954,2.14,4.07,2.81,2.93,1.04,0.0578,0.317,0.397,0.672,0.214,0.117,0.348,1.04
TCTCGGCGGACACGAAAGGTCAGAGCTCGACATC,1.93,3.18,2.3,2.79,-0.427,2.94,0.571,1.69,1.42,1.53,1.12,0.541,-0.347,-0.845,1.83,3.15,-0.247,3.71,0.345,3.56
GCTACTGGGGCAAAGCAGGTTACCATAAGGTTGG,0.552,0.174,-0.316,0.4,-0.276,2.24,2.37,2.63,0.398,1.52,6.4,5.54,0.032,-0.0829,0.182,0.319,-0.456,0.495,-0.534,1.12
ACTATTAGTTGAGACGAGGGCAACCTATAGGTTG,0.678,0.287,-0.0979,0.142,0.336,0.29,0.636,-0.0542,0.31,-0.00139,-0.0527,0.486,1.43,1.25,0.36,1.39,0.585,1.09,0.942,0.936
ATCTCTAGGTAACCAAGTTCAGGGAATGCCGAAC,0.126,0.821,0.817,0.638,0.621,1.28,0.946,1.03,0.158,0.596,3.23,2.89,0.704,1.55,0.857,2.04,1.49,0.735,0.329,1.15
CGTCCAAGGTGAGAGAGGTCAGTGAATGCCGAGT,2.18,2.18,0.878,2.05,-0.732,3.11,1,1.7,0.115,1.07,2.16,2.49,-1.39,-1.25,2.8,3.75,2.87,3.54,0.726,3.46
ATATGGAGGTTATCGGGTCATTCAGTTTGCGCAT,4.63,4.39,2.28,3.8,1.41,4.84,5.29,5,2.08,3.73,4.66,4.91,1.95,1.8,2.89,4.61,8.4,4.75,1.62,3.26

# From the supplement of paper PMC6555819
